From the OligoGym collection come the findings set out here.
Further: reference of the scale not given here.

One assay concerns the target TMEM218. Nature of the assay: pooled miR-30 sensor sort-seq; sequence = guide strand. Conditions: shRNA.
Regarding AATCTTAACTTCCACTTCTGGG, the sensor-assay potency score (higher = more potent) was -0.603.

Regarding TTAACTTCCACTTCTGGGGCTG, the sensor-assay potency score (higher = more potent) was determined as 0.528.

With ATGTGATGATCACAGCACCGAA, the sensor-assay potency score (higher = more potent) was -1.69.

On to ATCCACAATCTTAACTTCCACT, for which the sensor-assay potency score (higher = more potent) is -0.762.

The sequence AAAGCCAGCAGGACATAGCGGC displayed a sensor-assay potency score (higher = more potent) of -0.627.

As for ATCTTAACTTCCACTTCTGGGG, the sensor-assay potency score (higher = more potent) was -0.795.

TGTGATGATCACAGCACCGAAG registered a sensor-assay potency score (higher = more potent) of -0.957.

Consider AAAAAAATGACAGAGAACCTCG, for which the sensor-assay potency score (higher = more potent) amounted to 0.153.

Turning to AACATAATGGATTAAAACCAAG, the sensor-assay potency score (higher = more potent) is -1.68.

Regarding AAAAGCAACAGAACTGATGTGA, the sensor-assay potency score (higher = more potent) amounted to 0.455.

TAACTTCCACTTCTGGGGCTGG had a sensor-assay potency score (higher = more potent) of -0.428.

The target in another assay is TMEM229B. The assay is described as above. As to conditions: shRNA.
On to AACTCCCACAGGTAGGTCCAGA, for which the sensor-assay potency score (higher = more potent) is -1.06.

For the sequence TCACCTCGCAGAAGTAGCCGTG, the sensor-assay potency score (higher = more potent) is -0.46.

The sequence TCCTTGTCGAAGCGGAGGCGGA registered a sensor-assay potency score (higher = more potent) of -1.59.

Sequence TCCACGATGAGGATGGAGGTGC returned a sensor-assay potency score (higher = more potent) of -1.19.

Regarding TGAAGTCAAAGTCGAACTGGGA, the sensor-assay potency score (higher = more potent) was -0.249.

Sequence TCGAACTGGGAGTAGTCCCAGG returned a sensor-assay potency score (higher = more potent) of -0.884.

The sequence TTGCGGATGATGAACTGCTCCA returned a sensor-assay potency score (higher = more potent) of -0.427.

ATGGCATACAGGTACCAGCGGG registered a sensor-assay potency score (higher = more potent) of -1.1.

Consider TGGCATACAGGTACCAGCGGGA, for which the sensor-assay potency score (higher = more potent) is -0.837.

In turn, AAGTTCACCACGAACTCCCAGG came in with a sensor-assay potency score (higher = more potent) of -0.691.

Take TCAGCGTCCTTGTCGAAGCGGA: the sensor-assay potency score (higher = more potent) is -0.896.

ATCACCTCGCAGAAGTAGCCGT had a sensor-assay potency score (higher = more potent) of -0.867.

A further assay addresses TMEM22. The assay is described as above. As to conditions: shRNA.
Sequence TTCACCATCACTGTGTTGGGAT gave a sensor-assay potency score (higher = more potent) of 0.611.

In the case of TAACACACAACTAACACAGATA, the sensor-assay potency score (higher = more potent) is -0.611.

TTGTCCAATCTCATTGATCATT gave a sensor-assay potency score (higher = more potent) of -1.19.

TATAACACAAAAGACATTCATA came in with a sensor-assay potency score (higher = more potent) of -0.457.

The sequence TTTCTTTGGATTTTCCTCCATA came in with a sensor-assay potency score (higher = more potent) of -0.74.

TTAACAAAGAATTGTCTTCATC returned a sensor-assay potency score (higher = more potent) of -1.39.

For ATTGTCTTCATCAACAATGTTT, the sensor-assay potency score (higher = more potent) was -0.906.

The sequence TAAAAGAAGAGTCGTAATCTGT showed a sensor-assay potency score (higher = more potent) of -0.127.

With TTGATCATTGGGTCTTCTGTTG, the sensor-assay potency score (higher = more potent) is -0.772.

TTTTTTTCTGCAAAGCTCTGGA: the sensor-assay potency score (higher = more potent) is 0.243.

Regarding TAGTATTTCCTGGTAGTCCTGC, the sensor-assay potency score (higher = more potent) was -0.0251.

The target of the next assay is TMEM231. The assay is described as above. Conditions: shRNA.
TTAAAATGTAACATGTCCGTCT: the sensor-assay potency score (higher = more potent) came out at 0.405.

Take TTACCATCTCCCAGAATCCTGG: the sensor-assay potency score (higher = more potent) was -0.723.

TAATCGATAGGAGAAAGTCAGG had a sensor-assay potency score (higher = more potent) of -1.54.

TGAGGTCGTAGTCATAGGCAAA yielded a sensor-assay potency score (higher = more potent) of -1.58.

On to TAGGCCACCACAGCTCAGCGGC, for which the sensor-assay potency score (higher = more potent) is -1.06.

TAGCATTAATCACAAATGGAGC had a sensor-assay potency score (higher = more potent) of -1.05.
